From PubChem BioAssay
A selection: hits, their analogues and other compounds. The true share with any hit is near 10%.
ALOX12 inhib = blocks human 12-lipoxygenase activity; purified 12-hLO, xylenol orange hydroperoxide absorbance; actives 0.12% (n = 150,000); P18054; AID 1452; Potency, µM (series often up to 57.1 µM), most hits filed as inhibitors; active = well fitted inhibition curve with a large enough effect; inconclusive = small, poorly fitted or top-dose-only effect; also: nearly all actives have a fitted effect of over 55% in size
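Xylenol orange chromogenic assay: hydroperoxide from 12hLO oxidises Fe(II), giving red-shifted Fe(III)-XO absorbance. Conditions: 150 nM enzyme, 40 uM arachidonic acid, 25 mM Hepes pH 7.0, 0.01% Triton X-100, 30 min, room temperature.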
PNC assembly inh = blocks assembly of the perinucleolar compartment; PC3M PTB-GFP, PNC prevalence imaging, 16 h; hits give low values; activity change (PNC), negative = inhibition, % at 10 µM; actives 3.1% (n = 140,000); AID 2417;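 active = readout at or below -70, meaning at least 70% loss of cells showing the perinucleolar compartment, a nuclear body marking cancer cells; inconclusive = readout between -30 and a set limit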
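Read-out is percentage of cells bearing a perinucleolar compartment, from automated 20x imaging of fixed, Hoechst-stained PC3M PTB-GFP cells. Cells were seeded 4 h, then exposed 16 h to compound (23 nl of library stock) in duplicate plates.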
ALDH1A1 block = inhibitors of human aldehyde dehydrogenase 1A1. P00352. Purified ALDH1A1, NADH fluorescence, propionaldehyde substrate. Potency, µM (highest dose often 75.3 µM), actives largely listed as inhibitors. actives 7.3% (n = 220,000)
HPGD block = inhibitors of human 15-hydroxyprostaglandin dehydrogenase (HPGD); P15428; purified HPGD, NADH fluorescence kinetic, PGE2 substrate; Potency, µM, actives largely listed as inhibitors; actives 4.3% (n = 150,000); AID 894
Target sequence (P15428 whole entry, looked up): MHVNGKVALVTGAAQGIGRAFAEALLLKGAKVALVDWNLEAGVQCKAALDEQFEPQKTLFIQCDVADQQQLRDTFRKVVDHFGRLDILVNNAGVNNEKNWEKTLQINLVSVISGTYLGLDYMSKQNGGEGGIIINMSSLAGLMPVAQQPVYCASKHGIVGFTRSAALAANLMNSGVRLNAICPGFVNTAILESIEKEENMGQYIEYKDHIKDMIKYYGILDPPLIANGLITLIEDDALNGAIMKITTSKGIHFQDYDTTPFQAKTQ
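NADH formation kinetics: reaction with 30 uM PGE2 and 1 mM NAD+ (final), 20 nM enzyme, Tris-HCl pH 8 with Tween 20, after 15 min compound preincubation at room temperature. Fluorescence change, last versus first of five reads.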
Lamin A splicing = changes lamin A minigene splicing in HeLa cells. AID 1487. Potency, µM (titrated, usually from 46.1 µM), most hits filed as inhibitors. HeLa LMNA splicing GFP/RFP minigene ratio, 48 h. actives 0.01% (n = 200,000); active = well fitted inhibition curve with a large enough effect in the signal ratio, with a control signal flat, not every such curve was filed as active; inconclusive = small, poorly fitted or top-dose-only effect, or effect the other way, or a change in a side signal; the % refers to the signal ratio
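Read-out is the ratio of GFP to DsRed2 object intensity, acquired by 488 nm laser-scanning cytometry on HeLa lamin A-EGFP minigene reporter cells. Compound incubation 48 hrs at 37 °C in Opti-MEM with 2% FBS; DMSO 0.5% final.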
Of the large screens only hits and unclear results are named; the others gave an inactive call; ! = not active in a repeat. Unless noted, calls follow the shape of the dose curve; as a rule, active = well fitted inhibition curve with a large enough effect (not every such curve was filed as active); inconclusive = small, poorly fitted or top-dose-only effect, or another doubt; inactive = no such curve, though single readings can be large or run the other way.

CC(=O)OC1CC2C(C)(C)C(=O)C3OC3[C@]2(C)C2CC[C@@]3(C)C(c4ccoc4)OC(=O)C4OC43[C@]12C (some centres not stated)	none (no result: PNC assembly inh, Lamin A splicing)
CC(C)CC(=O)O/N=C1\C(=O)N(Cc2ccc(Cl)cc2)c2ccc([N+](=O)[O-])cc21	ALDH1A1 block inconclusive, HPGD block 14µM, Lamin A splicing inconclusive
CN(C(=O)c1cccc(Nc2ccc(-c3ccc4c(c3)OCCO4)nn2)c1)C1CCCCC1	ALDH1A1 block 25µM, HPGD block inconclusive, Lamin A splicing inconclusive
CCOC(=O)CSC1=C(C#N)C(c2ccccc2OC)CC(=O)N1 (configuration not stated)	PNC assembly inh inconclusive, Lamin A splicing inconclusive
COCCCN1C(=O)c2ccc(C(=O)Nc3ccc(OC)cc3)cc2C1=O	ALDH1A1 block inconclusive
CC(C)c1ccccc1S(=O)(=O)c1cc(N)c2ncccc2c1[N+](=O)[O-]	none (no result: PNC assembly inh, Lamin A splicing)
COCCCNC(=O)Cn1c(=O)n(-c2cccc(C)c2)c(=O)c2c1c1cc(C)ccc1n2C	none (no result: ALOX12 inhib, PNC assembly inh, ALDH1A1 block, HPGD block)
Cc1c(Cl)cccc1NC(=O)CSc1nc2c(c(=O)[nH]1)CCCC2	none
N#CC(C(=O)NC1CCCCC1)=C1CCCCC1	PNC assembly inh inconclusive
Cn1c(-c2ccc(N)cc2)nc2ccccc21	ALDH1A1 block inconclusive (no result: HPGD block)
Cc1ccc(OC(=O)c2cc(-c3ccc4c(c3)OCCO4)on2)c(C)c1	none (no result: ALOX12 inhib, PNC assembly inh, ALDH1A1 block, HPGD block)
CC(=C1C(=O)c2ccccc2C1=O)N1CCN(C/C=C/c2ccccc2)CC1	ALDH1A1 block 8.91µM
Cc1cc(-c2nc3c4c5c(sc4[nH]c(=O)n3n2)CCC5)c(C)o1	HPGD block 20µM
CCOc1ncccc1C(=O)N1CCCSC1=Nc1ccc(C(C)=O)cc1	none (no result: ALOX12 inhib, PNC assembly inh, HPGD block)
COc1ccc(C2C(C(=O)N3CCCCC3)CC(=O)N2c2ccc(OC)cc2)cc1 (configuration not stated)	ALDH1A1 block 14.1µM
N#C/C(=C\c1ccccc1OCc1ccc(C(=O)O)cc1)C(=O)Nc1ccc(O)cc1	ALDH1A1 block 5.6µM (no result: ALOX12 inhib, PNC assembly inh, HPGD block, Lamin A splicing)
c1ccc(CSc2n[nH]c(-c3ccco3)n2)cc1	PNC assembly inh inconclusive, HPGD block 13µM
Cc1[nH]c(=S)sc1Cc1ccc(F)cc1	ALDH1A1 block inconclusive, HPGD block 16µM, Lamin A splicing inconclusive
COCCn1c(=O)c(-c2cc(F)cc(F)c2)nc2cnc(N3CCOCC3)nc21	ALDH1A1 block inconclusive (no result: ALOX12 inhib, PNC assembly inh, HPGD block)
Cc1ccc2nc(-c3ccc(NC(=O)CN4C(=O)c5ccccc5C4=O)cc3)sc2c1	ALDH1A1 block inconclusive, HPGD block inconclusive
Oc1ccc(CNc2ccccc2)c2cccnc12	ALOX12 inhib inconclusive, ALDH1A1 block 10µM, Lamin A splicing inconclusive
COc1ccc(-c2cn3nc(N4CCCC(C(=O)Nc5cc(C)cc(C)c5)C4)sc3n2)cc1 (configuration not stated)	none (no result: ALOX12 inhib, PNC assembly inh, ALDH1A1 block, HPGD block)
CC(C)CN1C(=O)c2ccc(C(=O)Nc3ccccn3)cc2C1=O	ALDH1A1 block 1.12µM
CCCCOc1ccc(C(=O)N/C(=C\c2cccc([N+](=O)[O-])c2)C(=O)OCCC)cc1	none
CCOC(=O)C1CCCN(S(=O)(=O)c2ccc(Br)c(OC)c2)C1 (configuration not stated)	PNC assembly inh inconclusive, ALDH1A1 block 11.2µM
Cc1ccc(-n2nc(CN3CCOCC3)c(-c3ccccc3)c2N)c(C)c1	none
CCOc1ccc(OCC)c(NC(=O)CN2CCN(c3cc(C)ccc3C)CC2)c1	ALDH1A1 block 3.5µM, Lamin A splicing inconclusive
COc1ccc(CN2CCN(C(=O)C3CCC(CNS(=O)(=O)c4ccc(C)cc4)CC3)CC2)c(OC)c1OC (configuration not stated)	ALDH1A1 block 20µM, Lamin A splicing inconclusive (no result: ALOX12 inhib, PNC assembly inh, HPGD block)
Cc1ccc2[nH]c(=O)c(CN(CCCO)S(=O)(=O)c3c(C)ccc4nsnc34)cc2c1	PNC assembly inh -80, ALDH1A1 block 13µM
CCSc1ccccc1C(=O)N1CCN(c2nc3ccccc3s2)CC1	none (no result: ALOX12 inhib, PNC assembly inh, ALDH1A1 block, HPGD block)
Oc1oc(-c2ccco2)nc1C=Nc1ccccc1	ALDH1A1 block 22µM
N#Cc1c2c(c[nH]c1=O)CCN2Cc1ccccc1	HPGD block inconclusive
COC(=O)c1cccc(-n2c(CCC(=O)O)ccc2-c2cccs2)c1	ALDH1A1 block 4µM (no result: ALOX12 inhib, PNC assembly inh, HPGD block)
O=C(CSc1nnc(-c2cccs2)o1)Nc1cccc(C(F)(F)F)c1	none (no result: ALOX12 inhib, PNC assembly inh, ALDH1A1 block, HPGD block)
Cc1ccccc1-c1cc(NCCN2CCOCC2)ncn1	none (no result: ALOX12 inhib, PNC assembly inh, HPGD block)
CC(=O)OCC(=O)c1ccc2ccn(C(C)=O)c2c1	PNC assembly inh -100.0, ALDH1A1 block inconclusive, HPGD block inconclusive
